Results: PubChem BioAssay (NCATS)
Results filed as inconclusive are left out. Activity calls are given as the source filed them. Calls come from the whole dose curve; as a rule, active = well fitted curve in the direction sought with a large enough effect; inconclusive = small, poorly fitted or top-dose-only effect, or another doubt; inactive = no such curve, though single readings can be large; an effect the other way counts as inactive or inconclusive.

Assays:
[1] = biological target: Glutathione peroxidase 1 (Homo sapiens) (UniProt P07203); assay: Primary qHTS Assay for Inhibitors of Recombinant Selenoprotein Glutathione Peroxidase 1 (GPX1) (AID 1845191); note: nearly all actives have a fitted effect of over 65% in size; for activity, negative = inhibition: % is set by controls: 0 for no effect and ±100 for the full control effect
Chain of Glutathione peroxidase 1 (Homo sapiens) (P07203 whole entry, looked up): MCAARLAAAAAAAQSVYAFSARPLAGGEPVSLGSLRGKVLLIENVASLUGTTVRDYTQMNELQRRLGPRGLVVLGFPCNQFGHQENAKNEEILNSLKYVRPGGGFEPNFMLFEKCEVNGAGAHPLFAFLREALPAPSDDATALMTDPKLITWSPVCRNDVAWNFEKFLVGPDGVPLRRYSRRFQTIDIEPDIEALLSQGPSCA
Procedure, shortened: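 Recombinant GPX1 (10 nM final) was preincubated with compound for 30 min at room temperature, then reacted with 1 mM GSH, 0.5 mM CHP, 0.5 mM NADPH and 100 nM glutathione reductase; NADPH fluorescence (340/450 nm) was read at 0 and 15 min.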

[2] = biological target: Phospholipid hydroperoxide glutathione peroxidase GPX4 (Homo sapiens) (UniProt P36969); assay: Primary qHTS Assay for Inhibitors of Recombinant Selenoprotein Glutathione Peroxidase 4 (GPX4) (AID 1845192); note: nearly all actives have a fitted effect of over 65% in size; for activity change, negative = inhibition: series mostly up to about 50 µM; % is set by controls: 0 for no effect and ±100 for the full control effect
Chain of Phospholipid hydroperoxide glutathione peroxidase GPX4 (Homo sapiens) (P36969 whole entry, looked up): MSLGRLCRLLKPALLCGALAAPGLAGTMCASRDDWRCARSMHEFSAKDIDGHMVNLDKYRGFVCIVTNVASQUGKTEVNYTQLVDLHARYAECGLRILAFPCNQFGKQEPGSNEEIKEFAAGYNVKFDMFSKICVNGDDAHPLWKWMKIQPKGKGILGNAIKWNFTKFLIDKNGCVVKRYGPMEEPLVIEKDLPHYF
Procedure, shortened: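 GR-coupled readout: 100 nM GR, 1 mM GSH, 0.5 mM NADPH; NADPH fluorescence (ex 340/em 450 nm) read at t=0 and after 15 min RT. GPX4 200 nM, preincubated 30 min with compound; substrate 0.5 mM CHP.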

[3] = biological target: Luciferin 4-monooxygenase (Photinus pyralis) (UniProt P08659); assay: Primary firefly luciferase (FLuc) qHTS assay for identification of artifact compounds. (AID 1845220); note: nearly all actives have a fitted effect of over 60% in size; note: potency is the fitted concentration of half-maximal effect;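 for activity change, negative = inhibition: series mostly up to about 54 µM; plate controls were DMSO vehicle for no effect and no enzyme for full effect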
Procedure, shortened: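 Reaction readout was CCD-imaged luminescence, taken 5 min after adding 10 nM purified firefly enzyme to compound-treated wells holding 10 uM luciferin and ATP in pH 7.6 buffer.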

[4] = Primary fluorescence-based thiol-reactive (MSTI) qHTS assay for identification of artifact compounds. (AID 1845221); note: nearly all actives have a fitted effect of over 65% in size; note: potency is the fitted concentration of half-maximal effect;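 for activity change, negative = thiol reactive: series mostly up to about 54 µM; thiol-reactive compounds lower the probe fluorescence signal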
Procedure, shortened: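 A multi-concentration qHTS design tested compounds against 4 uM MSTI, pH 7.4 phosphate-buffered saline. Plates were protected from light for 1 h at room temperature before imaging fluorescence.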

[5] = test system: Nanoluciferase (engineered Oplophorus gracilirostris luciferase); assay: Primary Nanoluciferase (NLuc) qHTS assay for identification of artifact compounds. (AID 1845222);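 note: NLuc secreted into diluted conditioned medium of S16 cells; series mostly up to about 54 µM; 0% = DMSO and -100% = no enzyme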
Procedure, shortened: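 Concentration-response data were obtained by luminescence after 5 min with Nano-Glo substrate at 1:100. The enzyme was diluted S16 NLuc-expressing cell medium, preincubated with compound for 15 min at RT. Curves were fitted with a 4-parameter Hill model.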

C[C@@H]1O[C@@H](O[C@H]2[C@H](O[C@H]3[C@H](O[C@H]4CC[C@@]5(C)C(CC[C@]6(C)C5CC=C5[C@@H]7CC(C)(C)C[C@@H](O)[C@]7(C)CC[C@]56C)[C@@]4(C)CO)O[C@H](C(=O)O)[C@@H](O)[C@@H]3O)O[C@H](CO)[C@H](O)[C@@H]2O)[C@H](O)[C@H](O)[C@H]1O (stereo not given in full)
inactive: Potency [1] | Potency [2] | activity change, negative = inhibition [3] 0.671% [at 11.6 µM] | activity change, negative = thiol reactive [4] 67.3% [at 11.5 µM] | activity, negative = inhibition [5] 4.57% [at 11.6 µM]

N#Cc1cccc(-c2c[nH]c3ncnc(N4CCOCC4)c23)c1
inactive: Potency [1] | Potency [2] | Potency [3] | Potency [4] | Potency [5]

C[C@@H](NC(=O)c1cc(C(=O)N[C@@H](Cc2ccccc2)[C@H](O)CNC2CC2)cc(N(C)S(C)(=O)=O)c1)c1ccccc1
inactive: Potency [1] | Potency [2] | Potency [3] | Potency [4] | Potency [5]

CC1=C(CCC(C)O[C@@H]2O[C@H](CO)[C@@H](O)[C@H](O)[C@H]2O)C(C)(C)CC(O)C1 (stereo not given in full)
active: Potency [4] 5.85 µM
inactive: Potency [1] | Potency [2] | Potency [3] | Potency [5]

CC1=C2CC(=O)C(C)CC/C=C(\C)CC2(O)OC1=O (stereo not given)
inactive: Potency [1] | Potency [2] | Potency [3] | Potency [4] | Potency [5]

CCN=C1N[C@@H]2[C@@H](O)[C@H](O)[C@@H](CO)O[C@@H]2S1
inactive: Potency [1] | Potency [2] | Potency [3] | Potency [4] | Potency [5]

O=c1[nH]ccc2nc(-c3ccc(CN4CCC(c5nc(-c6ccccn6)n[nH]5)CC4)cc3)c(-c3ccccc3)cc12
inactive: Potency [1] | Potency [2] | Potency [3] | Potency [4] | Potency [5]

COCC1OC(n2cnc3c(=O)[nH]cnc32)C(O)C1O (stereo not given)
inactive: Potency [1] | Potency [2] | Potency [3] | Potency [4] | Potency [5]

C=Cc1ccc(O[C@@H]2O[C@H](CO[C@@H]3O[C@@H](C)[C@H](O)[C@@H](O)[C@H]3O)[C@@H](O)[C@H](O)[C@H]2O)cc1
inactive: Potency [1] | Potency [2] | Potency [3] | Potency [5]
active: Potency [4] 11.6 µM

C[C@@H]1CC2OC(=O)C3=C2C(CCC3O)[C@@]12C[C@@H](c1ccoc1)OC2=O (stereo not given in full)
inactive: Potency [1] | Potency [2] | Potency [3] | Potency [4] | Potency [5]

CC(=O)OC(C)(C)/C=C/C(=O)[C@](C)(O)C1[C@H](O)C[C@@]2(C)[C@@H]3CC=C4[C@@H](C[C@H](O[C@@H]5O[C@H](CO)[C@@H](O)[C@H](O)[C@H]5O)C(=O)C4(C)C)[C@]3(C)C(=O)C[C@]12C (stereo not given in full)
inactive: Potency [1] | Potency [2] | Potency [3] | Potency [4] | Potency [5]

CC(=O)O[C@@H]1[C@H](O[C@@H]2O[C@H](CO)[C@@H](O)[C@H](O)[C@H]2O)[C@@H](O[C@@H]2O[C@@H](C)[C@H](O)[C@@H](O[C@@H]3O[C@H](CO)[C@@H](O)[C@H](O)[C@H]3O)[C@H]2O)[C@H](OC(=O)[C@]23CCC(C)(C)C[C@H]2C2=CCC4[C@@]5(C)C[C@H](O)[C@H](O[C@@H]6O[C@H](C(=O)O)[C@@H](O)[C@H](O)[C@H]6O)[C@@](C)(C(=O)O)C5CC[C@@]4(C)[C@]2(C)CC3)O[C@@H]1C (stereo not given in full)
inactive: Potency [1] | Potency [2] | outcome [3] inactive [at 11.6 µM] | activity change, negative = thiol reactive [4] 244% [at 11.5 µM] | activity, negative = inhibition [5] 4.94% [at 11.6 µM]

O=C(O)CC1(O)C(=O)Nc2ccccc21 (stereo not given)
active: Potency [4] 25.1 µM
inactive: Potency [1] | Potency [2] | Potency [3] | Potency [5]

O=C(OC(C(F)(F)F)C(F)(F)F)N1CCN(Cc2cccc(Oc3ccccc3)c2)CC1
inactive: Potency [1] | Potency [2] | Potency [3] | Potency [4] | Potency [5]

COc1cc(O)cc(C)c1C(=O)OC1C(CO)OC(n2ccc(=O)[nH]c2=O)C1OC(C)=O (stereo not given)
active: Potency [4] 9.22 µM
inactive: Potency [1] | Potency [2] | Potency [3] | Potency [5]

CC1(C)OC(=O)CC(O)C2(C)C1CC(=O)C1(C)C2C(O)CC2(C)C(c3ccoc3)OC(=O)C3OC321 (stereo not given)
inactive: Potency [1] | Potency [2] | Potency [3] | Potency [4] | Potency [5]

O=C(/C=C/C=C/c1ccc2c(c1)OCO2)N1CCCCC1
inactive: Potency [1] | Potency [2] | Potency [4] | Potency [5]
active: Potency [3] 10.7 µM

Cc1cc(C(=O)N2Cc3cnn(C)c3Nc3ccccc32)ccc1CNC(=O)N1CCN(Cc2cc(O)cc(O)c2)CC1
inactive: Potency [1] | Potency [2] | Potency [3] | Potency [4] | Potency [5]

COC(=O)C1=C[C@@H](O)[C@@H](O)[C@H](O[C@@H]2O[C@H](CO)[C@@H](O)[C@H](O)[C@H]2OC(=O)/C=C/c2ccccc2)C1
inactive: Potency [1] | Potency [2] | Potency [3] | Potency [4] | Potency [5]

CC1=C2CC3C(CCC3(C)O)C(C)(O)CC2OC1=O (stereo not given)
inactive: Potency [1] | Potency [2] | Potency [3] | Potency [5]
active: Potency [4] 23.8 µM

C=CC(C)(O)CC/C=C(\C)COC1O[C@H](CO)[C@@H](O)[C@H](O)[C@H]1O (stereo not given in full)
inactive: Potency [1] | Potency [2] | Potency [3] | Potency [5]
active: Potency [4] 2.93 µM
